According to the supplement of paper PMC8728848:
Shown is part of a subset that was picked to be rich in the strongest signals.

Legend:
Test in all cases: glycan array binding signal (z-score within array); higher = stronger binding
Conditions in all cases: glycan notation: IUPAC condensed, linker removed
[1] = molecular target: Fuc(a1-2)Gal(b1-3)GalNAc(b1-3)Gal(a1-4)Gal(b1-4)Glc
Outline: (§1)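 From the Consortium for Functional Glycomics database, 3228 arrays were curated, keeping only those whose protein sequence was available. Binding is given as a within-array Z-score averaged across arrays sharing a protein sequence and across linkers. Negative Z-scores can be read as non-binding.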

[2] = molecular target: Fuc(a1-2)Gal(b1-3)[Fuc(a1-4)]GlcNAc
Outline: as §1

[3] = molecular target: Fuc(a1-2)Gal(b1-3)[Fuc(a1-4)]GlcNAc(b1-2)Man(a1-3)[Fuc(a1-2)Gal(b1-3)[Fuc(a1-4)]GlcNAc(b1-2)Man(a1-3)]Man(b1-4)GlcNAc(b1-4)GlcNAc
Outline: as §1

[4] = molecular target: Fuc(a1-2)Gal(b1-3)[Fuc(a1-4)]GlcNAc(b1-3)[Gal(b1-4)GlcNAc(b1-6)]Gal(b1-4)Glc
Outline: as §1

[5] = molecular target: Fuc(a1-2)Gal(b1-4)GlcNAc(b1-2)Man
Outline: as §1

[6] = molecular target: Fuc(a1-2)[Gal(a1-3)]Gal(b1-3)GlcNAc(b1-6)GalNAc
Outline: as §1

[7] = molecular target: Fuc(a1-2)[Gal(a1-3)]Gal(b1-4)[Fuc(a1-3)]GlcNAc(b1-3)GalNAc
Outline: as §1

[8] = molecular target: Fuc(a1-2)[GalNAc(a1-3)]Gal(b1-3)GlcNAc(b1-6)GalNAc
Outline: as §1

[9] = molecular target: Fuc(a1-2)[GalNAc(a1-3)]Gal(b1-4)Glc
Outline: as §1

[10] = molecular target: Gal(a1-3)Gal(b1-3)GlcNAc(b1-2)Man(a1-3)[Gal(a1-3)Gal(b1-3)GlcNAc(b1-2)Man(a1-6)]Man(b1-4)GlcNAc(b1-4)GlcNAc
Outline: as §1

[11] = molecular target: Gal(a1-3)Gal(b1-3)[Fuc(a1-4)]GlcNAc(b1-2)Man(a1-3)[Gal(a1-3)Gal(b1-3)[Fuc(a1-4)]GlcNAc(b1-2)Man(a1-6)]Man(b1-4)GlcNAc(b1-4)GlcNAc
Outline: as §1

[12] = molecular target: Gal(a1-3)Gal(b1-4)[Fuc(a1-3)]GlcNAc(b1-2)Man(a1-3)[Gal(a1-3)Gal(b1-4)[Fuc(a1-3)]GlcNAc(b1-2)Man(a1-6)]Man(b1-4)GlcNAc(b1-4)GlcNAc
Outline: as §1

[13] = molecular target: Gal(a1-4)Gal(b1-4)GlcNAc(b1-3)Gal(b1-4)Glc
Outline: as §1

Gal(a1-6)Glc = molecular target: Gal(a1-6)Glc
Outline: as §1

Gal(b1-3)GalNAc(b1-3)Gal = molecular target: Gal(b1-3)GalNAc(b1-3)Gal
Outline: as §1

[14] = molecular target: Gal(b1-3)GalNAc(b1-3)Gal(a1-4)Gal(b1-4)Glc
Outline: as §1

[15] = molecular target: Gal(b1-3)GlcNAc(b1-2)Man(a1-3)[Gal(b1-3)GlcNAc(b1-2)Man(a1-6)]Man(b1-4)GlcNAc(b1-4)[Fuc(a1-6)]GlcNAc
Outline: as §1

[16] = molecular target: Gal(b1-3)GlcNAc(b1-3)Gal(b1-4)GlcNAc(b1-2)Man(a1-3)[Gal(b1-3)GlcNAc(b1-3)Gal(b1-4)GlcNAc(b1-2)Man(a1-6)]Man(b1-4)GlcNAc(b1-4)GlcNAc
Outline: as §1

[17] = molecular target: Gal(b1-3)GlcNAc(b1-3)Gal(b1-4)[Fuc(a1-3)]GlcNAc(b1-6)[Gal(b1-3)GlcNAc(b1-3)]Gal(b1-4)Glc
Outline: as §1

[18] = molecular target: Gal(b1-3)GlcNAc(b1-3)GalNAc
Outline: as §1

[19] = molecular target: Gal(b1-3)GlcNAc(b1-6)[Gal(b1-3)]GalNAc
Outline: as §1

[20] = molecular target: Gal(b1-3)[Fuc(a1-4)]GlcNAc(b1-6)GalNAc
Outline: as §1

Gal(b1-4)Glc6S = molecular target: Gal(b1-4)Glc6S
Outline: as §1

[21] = molecular target: Gal(b1-4)GlcNAc(b1-2)Man(a1-3)[Gal(b1-4)GlcNAc(b1-2)Man(a1-6)]Man(b1-4)GlcNAc(b1-4)[Fuc(a1-6)]GlcNAc
Outline: as §1

[22] = molecular target: Gal(b1-4)GlcNAc(b1-2)[Gal(b1-4)GlcNAc(b1-4)]Man(a1-3)[GlcNAc(b1-4)][Gal(b1-4)GlcNAc(b1-2)Man(a1-6)]Man(b1-4)GlcNAc(b1-4)GlcNAc
Outline: as §1

[23] = molecular target: Gal(b1-4)GlcNAc(b1-3)Gal(b1-4)GlcNAc(b1-2)Man(a1-3)[Gal(b1-4)GlcNAc(b1-3)Gal(b1-4)GlcNAc(b1-2)Man(a1-6)]Man(b1-4)GlcNAc(b1-4)GlcNAc
Outline: as §1

[24] = molecular target: Gal(b1-4)GlcNAc(b1-3)Gal(b1-4)GlcNAc(b1-2)Man(a1-3)[Gal(b1-4)GlcNAc(b1-3)Gal(b1-4)GlcNAc(b1-2)Man(a1-6)]Man(b1-4)GlcNAc(b1-4)[Fuc(a1-6)]GlcNAc
Outline: as §1

B1: SUN4 (Saccharomyces cerevisiae), P53616 (protein)
chain: MGSSHHHHHHSSGLVPRGSHNGSIYGDLADFSGPYEKFEDGTIPCGQFPSGQGVIPISWLDEGGWSGVENTDTSTGGSCKEGSYCSYACQPGMSKTQWPSDQPSDGRSIGGLLCKDGYLYRSNTDTDYLCEWGVDAAYVVSELSNDVAICRTDYPGTENMVIPTYVQAGDSLPLTVVDQDTYYTWQGLKTSAQYYVNNAGISVEDACVWGSSSSGVGNWAPLNFGAGSSDGVAYLSLIPNPNNGNALNFNVKIVAADDSSTVNGECIYENGSFSGGSDGCTVSVTAGKAKFVLYN
glycan array binding signal (z-score) [1]: 0.954
glycan array binding signal (z-score) [2]: -0.752
glycan array binding signal (z-score) [3]: -0.207
glycan array binding signal (z-score) [4]: 0.297
glycan array binding signal (z-score) [5]: 0.324
glycan array binding signal (z-score) [6]: -0.368
glycan array binding signal (z-score) [7]: -0.487
glycan array binding signal (z-score) [8]: -0.525
glycan array binding signal (z-score) [9]: -0.935
glycan array binding signal (z-score) [10]: 1.63
glycan array binding signal (z-score) [11]: 1.91
glycan array binding signal (z-score) [12]: 3.09
glycan array binding signal (z-score) [13]: -0.077
glycan array binding signal (z-score) (Gal(a1-6)Glc): -1.22
glycan array binding signal (z-score) (Gal(b1-3)GalNAc(b1-3)Gal): -0.668
glycan array binding signal (z-score) [14]: 0.295
glycan array binding signal (z-score) [15]: -0.257
glycan array binding signal (z-score) [16]: 0.342
glycan array binding signal (z-score) [17]: -0.488
glycan array binding signal (z-score) [18]: -0.163
glycan array binding signal (z-score) [19]: 0.101
glycan array binding signal (z-score) [20]: 0.835
glycan array binding signal (z-score) (Gal(b1-4)Glc6S): -0.03
glycan array binding signal (z-score) [21]: 0.829
glycan array binding signal (z-score) [22]: 0.208
glycan array binding signal (z-score) [23]: 2.66
glycan array binding signal (z-score) [24]: 2
